Compounds with a hit are over-represented: about 1.8% of the library has one in this group of screens.
Rtt109 Vps75 – inhibitors of C. albicans Rtt109/Vps75 HAT, primary screen, biochemical, ThioGlo CoA-SH fluorescence, plate reader; Histone acetyltransferase RTT109 (Candida albicans (strain SC5314 / ATCC MYA-2876)), …; purified Rtt109/Vps75, 4 h; inhibition, % at 34.9 µM; 330,000 tested, 0.16% active; AID 540336, 2011;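 active = inhibition of at least 50% in every replicate; inconclusive = best replicate reaches 50% inhibition but some replicates fall short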
TLR9-MyD88 inh – inhibitors of TLR9-MyD88 association in cells, primary screen, cell-based, CHO, BLA complementation, fluorescence. Toll-like receptor 9 (Homo sapiens) + Myeloid differentiation primary response protein …. CCF4 FRET ratio. inhibition, % at 4.98 µM. 340,000 tested, 0.21% active. AID 504734, 2011;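 active = inhibition above the mean over all tested compounds plus 3 SD, cut at about 21% in these data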
m5-HT2A agonist – mouse Htr2a agonists via beta-arrestin recruitment, primary screen, cell-based, luminescence; 5-hydroxytryptamine receptor 2A (Mus musculus), P35363; CHO-K1 mHTR2A beta-arrestin complementation; percent of 30 µM serotonin response; activation, % at 7.6 µM; 360,000 tested, 0.66% active; AID 624169, 2012;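 active = activation above a run cutoff, the mean activation of all tested compounds plus 3 SD, cut at about 14% in these data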
TLR4-MyD88 BLA – inhibitors of TLR4-MyD88 association in cells, primary screen, cell-based, HeLa CL3-4, BLA complementation, FRET ratio; inhibition, % at 8.4 µM; Toll-like receptor 4 (Homo sapiens) + Myeloid differentiation primary response protein …; 200,000 tested, 0.18% active; HeLa CL3-4 TLR4/MyD88 BLA complementation; AID 861, 2007; in the data active = inhibition above about 25%
LANA-H2A inh – blockers of LANA interaction with H2A/H2B – biochemical, FP readout, HTS, primary screen; Protein LANA1 (Human herpesvirus 8 type P (isolate GK18)), Q9QR71; cell-free LANA-H2A/H2B peptide, fluorescence polarization; inhibition, % (no concentration beside the values); 320,000 tested, 0.6% active; AID 2629, 2010; in the data active = inhibition mostly above about 10%, no sharp cut-off; inactive = mostly below about 6.7%
Target sequence (Q9QR71 whole entry, looked up): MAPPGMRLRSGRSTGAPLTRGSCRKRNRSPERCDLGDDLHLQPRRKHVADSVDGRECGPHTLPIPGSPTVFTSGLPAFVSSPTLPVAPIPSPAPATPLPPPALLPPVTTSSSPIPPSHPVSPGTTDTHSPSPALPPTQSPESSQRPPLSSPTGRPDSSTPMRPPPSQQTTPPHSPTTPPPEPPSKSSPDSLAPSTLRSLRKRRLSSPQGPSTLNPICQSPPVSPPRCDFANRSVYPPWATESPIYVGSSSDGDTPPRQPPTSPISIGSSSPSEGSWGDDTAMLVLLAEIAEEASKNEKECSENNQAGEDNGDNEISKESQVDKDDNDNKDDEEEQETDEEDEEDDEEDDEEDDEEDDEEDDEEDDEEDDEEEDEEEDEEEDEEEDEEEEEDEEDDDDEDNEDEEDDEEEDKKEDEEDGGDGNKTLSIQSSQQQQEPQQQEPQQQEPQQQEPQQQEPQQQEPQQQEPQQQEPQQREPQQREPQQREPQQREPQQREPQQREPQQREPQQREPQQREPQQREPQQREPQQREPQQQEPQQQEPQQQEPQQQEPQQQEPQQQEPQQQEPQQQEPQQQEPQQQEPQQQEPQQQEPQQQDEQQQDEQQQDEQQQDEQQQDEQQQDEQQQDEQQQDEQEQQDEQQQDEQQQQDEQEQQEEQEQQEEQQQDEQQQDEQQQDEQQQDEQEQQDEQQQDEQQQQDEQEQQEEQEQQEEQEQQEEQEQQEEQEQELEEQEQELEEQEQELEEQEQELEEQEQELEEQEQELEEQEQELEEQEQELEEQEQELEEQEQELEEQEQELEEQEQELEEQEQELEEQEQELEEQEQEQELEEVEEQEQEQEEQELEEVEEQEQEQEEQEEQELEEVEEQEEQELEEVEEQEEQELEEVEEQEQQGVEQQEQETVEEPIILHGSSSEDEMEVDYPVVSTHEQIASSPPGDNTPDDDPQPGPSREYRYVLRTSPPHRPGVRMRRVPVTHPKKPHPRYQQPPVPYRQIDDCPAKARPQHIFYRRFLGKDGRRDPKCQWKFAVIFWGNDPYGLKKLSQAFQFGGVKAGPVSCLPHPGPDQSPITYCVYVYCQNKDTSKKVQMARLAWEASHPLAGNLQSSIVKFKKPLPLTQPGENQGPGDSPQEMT
NOD2-RIPK2 inh – NOD2-RIPK2 binding disruptors in cells, primary screen, fluorescence, CHO cells, BLA complementation | inhibition, % at 4.98 µM | AID 624267, 2012 | Receptor-interacting serine/threonine-protein kinase 2 (Homo sapiens), O43353 | CCF4 ratio | 360,000 tested, 0.38% active; in the data active = inhibition above about 21%
OPRM1 ag – OPRM1 agonists via beta-arrestin recruitment, confirmation, counter-screen for mouse HTR2A agonist project, cell-based, luminescence, single concentration | shares compounds with m5-HT2A agonist | U2OS OPRM1 beta-arrestin PathHunter; DMSO 0%, DAMGO 9.3 µM 100% | activation, % at 9.3 µM | 2,300 tested, 5.3% active | AID 624380, 2012;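 active = mean activation above the mean of DMSO-only wells plus 3 SD, cut at about 0.5% in these data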
m5-HT2A ag conf – mouse HTR2A agonists, beta-arrestin recruitment, confirmation, cell-based, luminescence, CHO-K1 PathHunter, triplicate; AID 624381, 2012; shares compounds with m5-HT2A agonist; DMSO 0%, 30 µM serotonin 100%; activation, % at 7.6 µM; 2,300 tested, 19% active;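 active = mean activation across triplicates above the hit threshold derived in the original primary screen, cut at about 15% in these data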
Each line names hits and unclear results; the compound was inactive in the other large screens (follow-up assays come after a bar, where shown).

COc1ccc(CCC(=O)NNC(=O)Cn2nc(C)cc2C)cc1	m5-HT2A agonist 17 (no result: TLR4-MyD88 BLA) | OPRM1 ag inactive | m5-HT2A ag conf inactive
Cc1cc2oc3ccc(NCCCn4ccnc4)cc3c(=O)c2cc1C	m5-HT2A agonist 20 (no result: TLR4-MyD88 BLA) | OPRM1 ag 1.4 | m5-HT2A ag conf inactive
CCOc1ccc(OCC(=O)N2CCC3(CC2)CC(=O)c2ccccc2O3)cc1	m5-HT2A agonist 18.7 (no result: TLR4-MyD88 BLA) | OPRM1 ag inactive | m5-HT2A ag conf inactive
CCOc1ccc(CN2CCN(C(=O)c3ccco3)CC2)cc1	m5-HT2A agonist 24.0 (no result: TLR4-MyD88 BLA) | OPRM1 ag inactive | m5-HT2A ag conf 129.5
CS(=O)(=O)c1ccc(NS(=O)(=O)c2ccc(Cl)c(C(=O)NCc3ccco3)c2)cc1	m5-HT2A agonist 19 (no result: TLR4-MyD88 BLA) | OPRM1 ag inactive | m5-HT2A ag conf inactive
CCOC(=O)[C@]12CCC=C1N(Cc1cccc3ccccc13)C(=O)[C@H](CC(=O)NCC13CC4CC(CC(C4)C1)C3)C2	none (no result: Rtt109 Vps75, TLR9-MyD88 inh, TLR4-MyD88 BLA, LANA-H2A inh)
COc1cccc(-c2nc(-c3cccc(C)c3)nc3cc(Cl)ccc23)c1	m5-HT2A agonist 17 (no result: Rtt109 Vps75, TLR9-MyD88 inh, TLR4-MyD88 BLA, LANA-H2A inh) | OPRM1 ag inactive | m5-HT2A ag conf inactive
COC(=O)[C@@]1(C)[C@H]2C(=O)N(C)C(=O)[C@H]2[C@H]2CN=C(SCc3ccccc3)N21	m5-HT2A agonist 16.8 (no result: TLR4-MyD88 BLA, LANA-H2A inh) | OPRM1 ag inactive | m5-HT2A ag conf inactive
c1cnc(N2CCN(Cc3ccc4c(c3)OCO4)CC2)nc1	m5-HT2A agonist 41.7 | OPRM1 ag inactive | m5-HT2A ag conf 169.0
COc1ccc(N2CCN(C(=O)COC(=O)COc3cc(C)cc(C)c3)CC2)cc1	none (no result: TLR4-MyD88 BLA)
CCN(CC)S(=O)(=O)c1cccc(NC(=O)CN2C(=O)c3ccc([N+](=O)[O-])cc3C2=O)c1	m5-HT2A agonist 18 | OPRM1 ag inactive | m5-HT2A ag conf inactive
O=c1c(CN2CCN(c3ccccn3)CC2)coc2ccccc12	none (no result: Rtt109 Vps75)
CC(C)N(C)c1ncnc2c1ncn2[C@H]1CN(Cc2cccs2)C[C@@H](CO)O1	none (no result: Rtt109 Vps75, TLR9-MyD88 inh, TLR4-MyD88 BLA, LANA-H2A inh)
Cc1nc2cc(Cl)c([N+](=O)[O-])cc2s1	m5-HT2A agonist 18.5 | OPRM1 ag inactive | m5-HT2A ag conf inactive
COCCNC(=O)/C(C#N)=C/c1c(N2CCN(c3cccc(Cl)c3)CC2)nc2c(C)cccn2c1=O	none (no result: TLR4-MyD88 BLA)
C1=CC2CC1CC2CN1CCN(c2ccccc2)CC1 (stereo unspecified)	m5-HT2A agonist 14.7 | OPRM1 ag inactive | m5-HT2A ag conf 57.1
O=C(NCc1ccc(F)cc1)C1CCCN(S(=O)(=O)c2cccc3nonc23)C1 (stereo unspecified)	m5-HT2A agonist 17.4 (no result: TLR4-MyD88 BLA) | OPRM1 ag inactive | m5-HT2A ag conf inactive
CC(C)(C)OC(=O)C[C@H]1C/C=C\C[C@H](CC(=O)N(CCO)Cc2ccccc2)C(=O)N[C@@H](Cc2ccccc2)COC1=O	none (no result: TLR4-MyD88 BLA)
Cc1cc(C)cc(N(CC(=O)NCc2ccco2)S(=O)(=O)c2ccccc2)c1	m5-HT2A agonist 15 (no result: TLR4-MyD88 BLA) | OPRM1 ag inactive | m5-HT2A ag conf inactive
C[C@@H]1CN([C@H](C)CO)S(=O)(=O)c2ccc(C#Cc3ccccc3F)cc2O[C@@H]1CN(C)C(=O)Cc1ccccc1	none (no result: Rtt109 Vps75, TLR4-MyD88 BLA, LANA-H2A inh)
COc1ccc(S(=O)(=O)n2c([N+](=O)[O-])cnc2C)cc1OC	none (no result: TLR4-MyD88 BLA)
O=C(c1ccc(-c2ccc([N+](=O)[O-])cc2)o1)N1CCCCCCC1	m5-HT2A agonist 15 (no result: TLR4-MyD88 BLA) | OPRM1 ag inactive | m5-HT2A ag conf inactive
COC(=O)C[C@@H]1OC[C@H](C)N1S(=O)(=O)c1ccc(C)cc1	none (no result: Rtt109 Vps75, TLR9-MyD88 inh, TLR4-MyD88 BLA, LANA-H2A inh)
CCCCN(CCCC)S(=O)(=O)c1ccc(SCC(=O)OCC)c([N+](=O)[O-])c1	none
CCCCN(C(=O)c1cccc2c(=O)c(C)c(-c3ccccc3)oc12)c1ccccc1	m5-HT2A agonist 38.2 (no result: LANA-H2A inh) | OPRM1 ag inactive | m5-HT2A ag conf inactive
Cn1c(=O)n(C)c2cc(/C=C3/SC(=O)N(CC(=O)N4CCOCC4)C3=O)ccc21	m5-HT2A agonist 17.0 | OPRM1 ag inactive | m5-HT2A ag conf inactive
Cc1ccc2nc(-c3cccc(SC4CCCCC4)c3)c(NC3CCCCC3)n2c1	none (no result: TLR4-MyD88 BLA, LANA-H2A inh)
CC(C)(C)OC(=O)N1C[C@H](O)C[C@H]1C(=O)OCC(=O)c1ccc([N+](=O)[O-])cc1	Rtt109 Vps75 inconclusive (no result: TLR4-MyD88 BLA)
CCCCNC(=O)c1cccc2c(=O)c(C)c(-c3ccccc3)oc12	none
CC[C@@H]1C/C=C\Cc2ccccc2[C@H](C(=O)C[C@H](O)CC(C)=O)OC1=O	none (no result: TLR4-MyD88 BLA)
CN(CCc1ccccc1)C(c1ccnc2ccccc12)c1nnnn1-c1ccc2c(c1)OCCO2 (stereo unspecified)	none (no result: Rtt109 Vps75, TLR9-MyD88 inh, TLR4-MyD88 BLA, LANA-H2A inh)
O=C(Cn1c(=O)c2cccn2c2cccnc21)N1CCN(c2ccc(Cl)cc2)CC1	m5-HT2A agonist 14.9 (no result: TLR4-MyD88 BLA) | OPRM1 ag inactive | m5-HT2A ag conf inactive
Cc1cc(C(=O)CSc2nnc(-c3ccc(F)cc3)o2)c(C)n1CC1COc2ccccc2O1 (stereo unspecified)	m5-HT2A agonist 16.2 | OPRM1 ag inactive | m5-HT2A ag conf inactive
O=[N+]([O-])c1ccccc1-c1nc(-c2ccc(Br)o2)no1	none
O=C(c1ccc(-c2ccc([N+](=O)[O-])cc2)o1)N1CCCC(C(F)(F)F)C1 (stereo unspecified)	none (no result: TLR4-MyD88 BLA)
Cc1nc2ccccc2c(=O)n1/N=C/c1cccnc1	m5-HT2A agonist 15 | OPRM1 ag inactive | m5-HT2A ag conf inactive
COc1ccccc1Cc1c(-c2ccc(C#N)cc2)nc2c3ccccc3ccn12	none (no result: Rtt109 Vps75, TLR9-MyD88 inh, TLR4-MyD88 BLA, LANA-H2A inh)
CC1CCN(CCc2nc3cc(NC(=O)COc4ccc(Cl)cc4)ccc3n2C)CC1	none (no result: TLR4-MyD88 BLA)
Cc1cc(=O)oc2c(C)c(OC(C)C(=O)NCCCN3CCOCC3)ccc12 (stereo unspecified)	m5-HT2A agonist 16 (no result: TLR4-MyD88 BLA) | OPRM1 ag inactive | m5-HT2A ag conf inactive
Cc1ccc(Cl)cc1N1CCN(C(=O)CCCn2c(=O)c3cccn3c3cccnc32)CC1	none (no result: TLR4-MyD88 BLA)
CC(=O)N1CCN(C(=O)CCNS(=O)(=O)c2ccc(Br)cc2)CC1	none (no result: TLR4-MyD88 BLA)
O=C(NCCCn1ccnc1)/C(=C\c1ccco1)NC(=O)c1ccco1	m5-HT2A agonist 15 | OPRM1 ag inactive | m5-HT2A ag conf inactive
CCOC(=O)c1c(S(=O)(=O)NCCc2ccc(OC)c(OC)c2)c(C)n(C)c1C	m5-HT2A agonist 15.5 (no result: TLR4-MyD88 BLA) | OPRM1 ag inactive | m5-HT2A ag conf inactive
COc1cc(OC)cc(C(=O)Nc2nc(-c3ccccc3)c(-c3ccccc3)o2)c1	none (no result: Rtt109 Vps75)
C=C(C)CSc1nc2sc3c(c2c(=O)n1-c1ccc(C)cc1)CCN(C)C3	none (no result: TLR4-MyD88 BLA, LANA-H2A inh)

Source: PubChem BioAssay
